In the supplement of paper PMC9801561:

Test system: Escherichia coli Nissle 1917
Assay: DuctApe activity index of respiration/growth curve (0 no growth to 9 maximum) (index 0-9); higher = more growth / nutrient utilisation, active = 3 or more; extreme values may be limits of the assay
Details: nutrient role: C-Source, carbohydrate; incubation: 48 h, 37 °C
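Further: biolog PM4 phosphorus and sulfur plates, tetrazolium violet dye reduction read in the OmniLog every 15 min, kinetic curves scored by DuctApe, each plate run in triplicate.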

**Q.** How did the DuctApe activity index turn out when `CO[C@H]1O[C@H](CO)[C@H](O)[C@H](O)[C@H]1O` [a-Methyl-D-Galactoside] was run?
**A.** 8 (active)

**Q.** How did the DuctApe activity index turn out when `C[C@@H]1OC(O)[C@H](O)[C@H](O)[C@H]1O` (stereo partly drawn) [L-Rhamnose] was run?
**A.** 7.33 (active)

**Q.** `O=C[C@@H](O)[C@H](O[C@@H]1O[C@H](CO)[C@H](O)[C@H](O)[C@H]1O)[C@H](O)CO` [3-O-b-D-Galactopyranosyl-D-Arabinose] was tested. Which DuctApe activity index did it give?
**A.** 8.33 (active)

**Q.** `OC[C@H]1O[C@H](OC[C@H]2OC(O)[C@H](O)[C@@H](O)[C@@H]2O)[C@H](O)[C@@H](O)[C@H]1O` (stereo partly drawn) [D-Melibiose] was tested. Which DuctApe activity index did it give?
**A.** 7.67 (active)

**Q.** With `OCC1OC(O)(CO)C(O)C1O` [D-Fructose] as the compound, how does the DuctApe activity index read?
**A.** 8.67 (active)

**Q.** How did the DuctApe activity index turn out when `CC1OC(O)C(O)C(O)C1O` [L-Fucose] was run?
**A.** 7.67 (active)

**Q.** For `OC[C@@H](O)[C@@H](O)[C@H](O)[C@@H](O)CO` [D-Sorbitol], which DuctApe activity index is on record?
**A.** 8.33 (active)

**Q.** Which DuctApe activity index does the source give for `OC[C@H]1O[C@H](O[C@H]2[C@H](O)[C@@H](O)[C@@H](O[C@H]3[C@H](O)[C@@H](O)C(O)O[C@@H]3CO)O[C@@H]2CO)[C@H](O)[C@@H](O)[C@@H]1O` (mixture of isomers) [Maltotriose] here?
**A.** 8 (active)

**Q.** With `OCC1(O)OC[C@@H](O)[C@@H](O)[C@H]1O` (stereo partly drawn) [D-Psicose] as the compound, how does the DuctApe activity index read?
**A.** 4 (active)

**Q.** With `OC[C@H]1O[C@H](OC[C@H]2O[C@H](O[C@]3(CO)O[C@H](CO)[C@@H](O)[C@@H]3O)[C@H](O)[C@@H](O)[C@@H]2O)[C@H](O)[C@@H](O)[C@H]1O` [D-Raffinose] as the compound, how does the DuctApe activity index read?
**A.** 7 (active)

**Q.** For `OC[C@H]1O[C@@H](O[C@H]2[C@H](O)[C@@H](O)[C@@H](O)O[C@@H]2CO)[C@H](O)[C@@H](O)[C@H]1O` [a-D-Lactose], which DuctApe activity index is on record?
**A.** 7.67 (active)

**Q.** With `OC[C@@H](O)[C@@H](O)[C@H](O)[C@H](O)CO` [D-Mannitol] as the compound, how does the DuctApe activity index read?
**A.** 7.67 (active)

**Q.** `OC[C@H]1O[C@H](OC[C@H]2O[C@H](OC[C@H]3O[C@H](O[C@]4(CO)O[C@H](CO)[C@@H](O)[C@@H]4O)[C@H](O)[C@@H](O)[C@@H]3O)[C@H](O)[C@@H](O)[C@H]2O)[C@H](O)[C@@H](O)[C@H]1O` [Stachyose] was tested. Which DuctApe activity index did it give?
**A.** 1.33 (inactive)

Same assay, conditions: nutrient role: C-Source, carboxylic acid; incubation: 48 h, 37 °C

**Q.** How did the DuctApe activity index turn out when `O=CC(=O)O` [Glyoxylic acid] was run?
**A.** 7 (active)

**Q.** How did the DuctApe activity index turn out when `CCCCCC(=O)O` [Caproic acid] was run?
**A.** 0 (inactive)

**Q.** For `O=C(O)Cc1ccc(O)cc1` [p-Hydroxyphenyl Acetic acid], which DuctApe activity index is on record?
**A.** 0 (inactive)

**Q.** How did the DuctApe activity index turn out when `O=C(O)CC(=O)O` [Malonic acid] was run?
**A.** 0 (inactive)

**Q.** For `O=C(O)[C@H](O)[C@@H](O)C(=O)O` [L-Tartaric acid], which DuctApe activity index is on record?
**A.** 0 (inactive)

**Q.** Which DuctApe activity index does the source give for `O=C(O)[C@@H](O)[C@@H](O)[C@H](O)[C@@H](O)C(=O)O` [D-Saccharic acid] here?
**A.** 8.67 (active)

**Q.** How did the DuctApe activity index turn out when `O=C(O)CC(O)(CC(=O)O)C(=O)O` [Citric acid] was run?
**A.** 0 (inactive)

**Q.** How did the DuctApe activity index turn out when `O=C(O)c1ccccc1O` [2-Hydroxybenzoic acid] was run?
**A.** 0 (inactive)

**Q.** `CCC(=O)C(=O)O` [a-Ketobutyric acid] was tested. Which DuctApe activity index did it give?
**A.** 1.67 (inactive)

Same assay, conditions: nutrient role: sole nitrogen source (pyruvate carbon); incubation: 48 h, 37 °C

**Q.** Which DuctApe activity index does the source give for `CCC(N)C(=O)O` (racemic) [DL-a-Amino-N-Butyric acid] here?
**A.** 7 (active)

**Q.** With `NCCCCN=C(N)N` [Agmatine] as the compound, how does the DuctApe activity index read?
**A.** 0 (inactive)

**Q.** With `Nc1cc[nH]c(=O)n1` [Cytosine] as the compound, how does the DuctApe activity index read?
**A.** 7 (active)

**Q.** With `NCCN` [Ethylenediamine] as the compound, how does the DuctApe activity index read?
**A.** 0 (inactive)

**Q.** Which DuctApe activity index does the source give for `Oc1nc(O)c2nc(O)[nH]c2n1` [Uric acid] here?
**A.** 2.33 (inactive)

Same assay, conditions: nutrient role: sole phosphorus source (pyruvate carbon); incubation: 48 h, 37 °C

**Q.** `Nc1nc2c(ncn2[C@@H]2O[C@H](CO)[C@@H](OP(=O)(O)O)[C@H]2O)c(=O)[nH]1` [Guanosine 3`-Monophosphate] was tested. Which DuctApe activity index did it give?
**A.** 9 (active)

**Q.** For `Nc1ncnc2c1ncn2[C@@H]1O[C@H](CO)[C@@H](O)[C@H]1OP(=O)(O)O` [Adenosine 2`-Monophosphate], which DuctApe activity index is on record?
**A.** 9 (active)

**Q.** How did the DuctApe activity index turn out when `O=P(O)(O)O[C@H]1[C@H](OP(=O)(O)O)[C@@H](OP(=O)(O)O)[C@H](OP(=O)(O)O)[C@@H](OP(=O)(O)O)[C@H]1OP(=O)(O)O` [Inositol Hexaphosphate] was run?
**A.** 8.67 (active)

**Q.** How did the DuctApe activity index turn out when `C[C@@H](OP(=O)(O)O)[C@H](N)C(=O)O` [O-Phospho-L-Threonine] was run?
**A.** 8.67 (active)

**Q.** For `N[C@@H]1[C@@H](O)[C@H](O)[C@@H](COP(=O)(O)O)O[C@@H]1O` [D-Glucosamine-6-Phosphate], which DuctApe activity index is on record?
**A.** 8.67 (active)

**Q.** How did the DuctApe activity index turn out when `Nc1ncnc2c1ncn2[C@@H]1O[C@H](COP(=O)(O)O)[C@@H](O)[C@H]1O` [Adenosine 5`-Monophosphate] was run?
**A.** 8.67 (active)

**Q.** Which DuctApe activity index does the source give for `O=c1ccn([C@@H]2O[C@H](CO)[C@@H](O)[C@H]2OP(=O)(O)O)c(=O)[nH]1` [Uridine 2`-Monophosphate] here?
**A.** 7 (active)
